The record followed here is PubChem BioAssay AID1578 (Sanford-Burnham Center for Chemical Genomics, 2009).

Structures are written as SMILES. About 3,000 (1%) of roughly 290,000 compounds were called active. Cut-off read from the data, not from the text of the source: active = inhibition mostly above about 36% (no sharp cut-off); inactive = mostly below about 34%. The sample as a whole holds a higher share of actives than the screen did.

The assay in a line: inhibition of NOD1-driven NF-kB reporter – cell-based, luminescence, uHTS, primary screen (AID 1578).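 Note: HEK-293T reporter cells stimulated with the NOD1 agonist gamma-tri-DAP.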 The settings on record: NOD1-driven NF-kB luciferase reporter cells, at 4 µM, active compounds read high. For orientation: A reporter such as luciferase makes a cellular process visible.
Usually inhibition stands for the drop in the measured response relative to a control, in per cent. In the case of `Cc1cc(-c2ccc(C)c(S(=O)(=O)NCc3cccc(Br)c3)c2)on1`, the inhibition is -20.4% (inactive).
For the compound `Cc1ccc(C(=O)N(CC#N)CC#N)cc1C`, the inhibition is -16.5% (inactive).
As to `NC(=O)COC(=O)c1ccc(NS(=O)(=O)c2ccc3c(c2)OCCO3)cc1`, the inhibition is -9.9% (inactive).
With `Cc1sc(NC(=O)Nc2ccccc2)c(C(N)=O)c1C`, the inhibition is -40.3% (inactive).
In the case of `CN(C(=S)NC(=O)Cc1ccccc1)c1ccccc1`, the inhibition was -27.4% (inactive).
Consider `CC(=O)c1cccc(NC(=O)c2ccc(N(Cc3ccccc3C)S(C)(=O)=O)cc2)c1`, for which the inhibition is 6.4% (inactive).
As to `OCCN1CCN(Cc2cc(Cl)c3cccnc3c2O)CC1`, the inhibition was 26.4% (inactive).
The value for `O=C(c1ccccc1)N1CCCCC(S(=O)(=O)c2ccccc2)C1=O` (stereo not given) was 19.8% (inactive); that for `COc1ccc(CCNc2oc(COc3ccccc3F)nc2C#N)cc1OC` was 21.4% (inactive); that for `COc1ccc(Cn2cc3c(-c4ccc(F)cc4)nnc-3c3cc(OC)c(OC)cc32)cc1` was 10.1% (inactive).
As for `CC1OC2(C)OC(=N)C1(C#N)C(C#N)(C#N)C2c1ccccc1` (stereo not given), the inhibition was -6.3% (inactive).
The value for `CC1(C)CCSC(/C=C/c2ccccc2)=N1` was 73.3% (active); that for `CCN1C(=NCc2ccc(OC)cc2)N[C@@H](c2ccccc2)C(C(=O)OC)=C1C` was -15.5% (inactive).
The value for `CCCCNC(=O)c1cc2c(=O)n(CC)c3ccccc3c2s1` was -5.9% (inactive); that for `COc1ccc(C(=O)Nc2ccc(N3CCCCC3)cc2)cc1Br` was -49% (inactive).
The value for `CCOC(=O)C1=C(CC)Nc2ccccc2N=C1NC(=O)CCNC(C)=O` was -28.2% (inactive); that for `COCCn1c(=NC(=O)/C=C/c2ccccc2Cl)sc2cc(NC(C)=O)ccc21` was 85% (active); that for `Cc1cc(C(=O)N/N=C/c2c(C)nn(-c3ccccc3)c2Cl)n[nH]1` was -4.6% (inactive).
As for `CC(C)CC(C(=O)NC(C)(C)C)N(Cc1cccs1)C(=O)c1snc(C(N)=O)c1N` (stereo not given), the inhibition is -13.4% (inactive).
The value for `CC(C)(C)OC(=O)CNC(=O)c1nc[nH]c1C(=O)NCc1ccc(CNC(=O)OC(C)(C)C)cc1` was -14.2% (inactive); that for `Cc1cccc(S(=O)(=O)Nc2ccc(-c3nc4ccc(C)cc4s3)cc2)c1` was -35.8% (inactive); that for `CCOC(=O)c1cccc(NC(=O)c2ccc3c(c2)OCO3)c1` was -56.6% (inactive).
The value for `O=C(NCc1ccccn1)c1nc(Cn2cc([N+](=O)[O-])cn2)no1` was -23.2% (inactive); that for `COc1cc(NC(=O)c2ccc([N+](=O)[O-])o2)ccc1NC(=O)c1cccs1` was 9.1% (inactive); that for `COc1ccc(OCCOc2ccccc2[N+](=O)[O-])cc1` was -19.1% (inactive).
The value for `CCC(=O)Nc1cc2nn(-c3ccccc3)nc2cc1Cl` was -22.2% (inactive); that for `Cc1ccc(-n2c(SCC(=O)N3CCCCC3)nc(O)c(Cc3ccccc3)c2=O)cc1` was -18.9% (inactive); that for `c1ccc(CN(Cc2ccccc2)c2ncnc3c2nnn3Cc2ccccc2)cc1` was -2.6% (inactive).
As to `CCC/S(C)=N/S(=O)(=O)c1ccc(C)cc1` (stereo not given), the inhibition was -6.2% (inactive).
The value for `CCC(C)(C)c1ccc(OCC(=O)N(C)C)c(C(C)(C)CC)c1` was 26.1% (inactive); that for `COc1ccc(NC(=O)c2cc3ccc4c5ccccc5[nH]c4c3cc2O)cc1` was -6.7% (inactive).
As for `Cc1cc(C2=NNC(=NCCc3ccccc3)SC2)c(C)n1CC1CCCO1` (stereo not given), the inhibition was -23% (inactive).
`O=C(Cc1ccccc1)NCC(=O)N1CCN(c2ccccc2)CC1`: the inhibition was -14.1% (inactive).
The value for `CC(=O)NCC(=O)OC(C)C(=O)Nc1ccc(C(C)=O)cc1` (stereo not given) was -17.4% (inactive).
The value for `CCc1ccc(NC(=O)c2cc(CC(C)C)on2)cc1` was -39.3% (inactive); that for `CCc1ccc(NC(=O)C2CCN(S(=O)(=O)c3ccc4c(c3)NC(=O)C(C)S4)CC2)cc1` (stereo not given) was 30.4% (inactive); that for `CC1CCCCC1NC(=O)CCCn1c(=S)[nH]c2ccsc2c1=O` (stereo not given) was -13.7% (inactive).
With `Cc1ccc(/C=C2/SC(=S)N(CCCC(=O)Nc3cc([N+](=O)[O-])ccc3O)C2=O)cc1`, the inhibition was 71.1% (active).
For the compound `COc1cc2ncnc(NCc3ccco3)c2cc1OC`, the inhibition was -1.4% (inactive).
The value for `CC(C)(C)c1nnc(N/N=C/c2ccc(Br)cc2)n(N)c1=O` was -33.2% (inactive); that for `Fc1ccccc1COc1ccc(Br)cc1CNCc1cccnc1` was -5% (inactive); that for `O=C(N/N=C/c1ccc(OC(=O)c2ccccc2Cl)cc1)c1ccccn1` was -55.2% (inactive).
As to `O=C(c1cc2sccc2n1Cc1ccccc1)N1CCCc2ccccc21`, the inhibition was 34.8% (active).
The value for `Cc1ccc(NC(=O)CCn2cnc3cc(C)c(C)cc32)cc1` was -8.2% (inactive); that for `NNC(=O)CCN1CCN(C(c2ccccc2)c2ccccc2)CC1` was -18.4% (inactive); that for `Cc1nc(C(=O)NCc2ccccc2)sc1C1(C)CC(c2cccc([N+](=O)[O-])c2)=NO1` (stereo not given) was -0.1% (inactive).
The value for `Cc1ccccc1C(=O)N1CCC(C(N)=O)CC1` was 24.1% (inactive); that for `Cc1cnc(NC(=O)c2sc3ccccc3c2Cl)s1` was 105% (active); that for `CSc1ccc(C(=O)C2CCCN(S(=O)(=O)c3c(C)noc3C)C2)cc1` (stereo not given) was -19.9% (inactive).
The value for `COc1ccccc1-c1nc(C#N)c(N2CCN(c3ccccc3)CC2)o1` was -2.9% (inactive).
On to `Fc1ccccc1COc1ccc(Br)cc1CNCc1ccncc1`, for which the inhibition was 72.9% (active).
The value for `C=CCSc1nc(C)c(CC(=C)C)c(=O)[nH]1` was -23.6% (inactive).
The value for `N#C/C(=C(/O)c1cccc(F)c1)c1nc2ccccc2s1` was 3.7% (inactive); that for `Cc1ccc2c(c1)c1c3n2CCN(C(=O)CCl)C3CCC1` (stereo not given) was 52.3% (inactive).
For the compound `COCCCNC(=O)C(=O)Nc1cc2c3c(c1)CCC(=O)N3CCC2`, the inhibition was 19.6% (inactive).
`N/C(=N\OC(=O)c1ccc(Cl)cc1Cl)c1ccccn1`: the inhibition is 51.2% (active).
Take `CCc1c(C)nc2c(Br)cccc2c1SCCC#N`: the inhibition is 22.1% (inactive).
Turning to `O=c1c(Cl)c(N2CCOCC2)cnn1-c1nc2ccccc2[nH]1`, the inhibition is -19.5% (inactive).
Turning to `COC(=O)c1ccc2c(c1)C(C)(C)C(/C=C/c1ccc(OC)c(OC)c1OC)=[N+]2C`, the inhibition was -8.7% (inactive).
The value for `COc1ccc(Nc2ncc(C(=O)N3CCN(c4ccccc4OC)CC3)c3ccccc23)cc1` was 52.5% (inactive); that for `Cc1ccc2nc(Cl)c3nnnn3c2c1` was 83.8% (active); that for `CS(=O)(=O)c1ccc2nc(NC(=O)c3ccc(NS(=O)(=O)c4ccc(F)c(F)c4)cc3)sc2c1` was -2.4% (inactive).
The value for `O=S(=O)(NC1CCCC1)c1ccc(Br)s1` was -14% (inactive); that for `Cc1ccc(NC(=O)CCn2cccc2)cc1` was 3.6% (inactive).
As for `O=C(Nc1ccc(Cl)cc1)c1cc2c(cc1O)[nH]c1ccccc12`, the inhibition was 43.7% (active).
`COC(=O)N/N=C/c1c(C)c(C(=O)c2ccc(F)cc2)n2ccccc12`: the inhibition was -3.4% (inactive).
With `Cc1c(/C=N/NC(=O)c2ccc(O)cc2)c2ccccn2c1C(=O)c1ccc(F)cc1`, the inhibition is 17.9% (inactive).
The value for `COc1ccccc1-c1cnnc(N/N=C/c2ccc(-c3cccc(Br)c3)o2)n1` was 52.2% (active).
As for `COc1ccc(C(=O)NC2CC(C)(C)Cc3c2cnn3-c2ccccc2)cc1OC` (stereo not given), the inhibition is 0.2% (inactive).
The value for `CCN(CC)c1ccc(N=Cc2ccc([N+](=O)[O-])o2)cc1` was -31.4% (inactive); that for `O=C(NC(=S)N1CCN(Cc2ccc3c(c2)OCO3)CC1)c1ccc(Cl)cc1` was -3.6% (inactive).
The value for `CC(C)(Oc1ccc(Cl)cc1)C(=O)Nc1ccc2oc(=O)ccc2c1` was -7.5% (inactive).
The value for `CCOC(=O)c1c(-c2ccc(C)o2)csc1NC(=S)NC(=O)c1cccs1` was 36.4% (inactive).
Turning to `O=C1c2ccccc2C2=Nc3ccccc3SC(c3ccc(Cl)cc3)C12` (stereo not given), the inhibition was 74.7% (active).
As for `Cc1c(C)n(CC(O)CN(CCO)CCO)c2ccccc12` (stereo not given), the inhibition is -21.9% (inactive).
Take `COC(=O)C1(C)NC(c2ccccc2C)C2C(=O)N(c3ccc(F)cc3)C(=O)C21` (stereo not given): the inhibition is -24.2% (inactive).
With `C=CCn1c(COc2ccc(Cl)cc2)nnc1SCC(=O)N/N=C/c1ccccc1`, the inhibition was 1.1% (inactive).
The value for `Cc1cc(NC(=O)CSc2nc(Cc3ccc(O)cc3)c(C)[nH]2)no1` was 29.2% (inactive); that for `CCOC(=O)c1sc2nc[nH]c(=O)c2c1C` was 4.3% (inactive); that for `COc1cccc2c1C(=O)c1c(O)c3c(c(O)c1C2=O)C[C@@](O)(C(C)=O)C[C@@H]3O[C@H]1C[C@H](N)[C@H](O)[C@H](C)O1` was 108% (active).
The value for `CCOc1ccc(N2C(=O)CC(NCCNc3ccc(C(=O)c4cccs4)cc3)C2=O)cc1` (stereo not given) was -13.5% (inactive); that for `Cc1nc(=S)c2c([nH]1)-c1ccccc1CC21CCCCC1` was 104% (active).
For `O=C(/C=C/c1ccc(OCCCF)cc1)Nc1ccnc(-c2ccncc2)n1`, the inhibition was 89.5% (active).
The value for `O=C(CSc1nc2ccccc2o1)Nc1nc2ccccc2s1` was 25.3% (inactive).
The value for `CCOC(=O)Cn1nc(C)c(NC(=O)COc2ccc([N+](=O)[O-])cc2)c1C` was -8.3% (inactive); that for `O=S(=O)(c1ccccc1)N1CCCc2ccccc21` was 8.6% (inactive).
Consider `O=C(NCc1ccccc1)c1c(Cl)nc(Cl)c(Cl)c1Cl`, for which the inhibition is 54.5% (active).
With `COC(=O)c1cccc(NC(=O)NC(=O)c2ccc(Cl)cc2)c1`, the inhibition is 11.7% (inactive).
Consider `CCOc1cc(/C=C2/COc3ccccc3C2=O)ccc1OCC(=O)N(C)C`, for which the inhibition was 36.8% (inactive).
The value for `CC(C)(C)N1CC(COc2ccccc2)OC1=O` (stereo not given) was -21.9% (inactive); that for `O=C(NNS(=O)(=O)c1ccc([N+](=O)[O-])cc1)C(=O)Nc1cccc(C(=O)O)c1` was -14.5% (inactive).
The value for `CCS(=O)(=O)N1CCN(S(=O)(=O)c2ccc3c(c2)OCCO3)CC1` was 24.1% (inactive); that for `CCC1OC2(C)OC(=N)C1(C#N)C(C#N)(C#N)C2c1ccccc1` (stereo not given) was -1.7% (inactive).
The value for `CCOc1ccc(NC(=O)NC(C)CC)cc1` (stereo not given) was 31.5% (active); that for `Cc1c(O)c2cccnc2[nH]c1=O` was -21.9% (inactive).
